Experiment [1] addresses human Tropomyosin Receptor Kinase A (TRKA), NTRK1 (gene 4914) (UniProt P04629). Kind of experiment: NVS_ENZ_hTrkA: NovaScreen (NVS) Enzymatic Assay for human Tropomyosin Receptor Kinase A (TRKA) (AID 2283224). In short, it runs like this: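 Recombinant human TrkA activity read after 1 h by fluorescence with electrophoretic mobility shift separating substrate and product. Primary screen in duplicate at 25 uM; actives were rerun in concentration-response up to 50 uM. Loss of signal versus DMSO.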

The target in experiment [2] is human Vascular Endothelial Growth Factor Receptor 1 (VEGFR1), FLT1 (gene 2321) (UniProt P17948). Kind of experiment: NVS_ENZ_hVEGFR1: NovaScreen (NVS) Enzymatic Assay for human Vascular Endothelial Growth Factor Receptor 1 (VEGFR1) (AID 2283226). In short, it runs like this: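 Cell-free assay of recombinant human VEGFR1 kinase with substrate, measured 1 h after dosing; fluorescence with electrophoretic mobility-shift separation of substrate and product, referenced to DMSO; primary screen at 25 uM in duplicate, actives then run in concentration series.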

Experiment [3] concerns the target human Vascular Endothelial Growth Factor Receptor 3 (VEGFR3), FLT4 (gene 2324) (UniProt P35916). Put plainly: NVS_ENZ_hVEGFR3: NovaScreen (NVS) Enzymatic Assay for human Vascular Endothelial Growth Factor Receptor 3 (VEGFR3) (AID 2283229). In short, it runs like this:
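Cell-free recombinant VEGFR3 kinase reaction with fluorescent substrate, read 1 h after dosing by electrophoretic mobility shift separation of substrate and product. Single-concentration duplicate screen at 25 uM, then concentration-response up to 50 uM; loss of activity versus DMSO.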

The target in experiment [4] is human Vascular Endothelial Growth Factor Receptor 2 (VEGFR2), KDR (gene 3791) (UniProt P35968). Kind of experiment: NVS_ENZ_hVEGFR2: NovaScreen (NVS) Enzymatic Assay for human Vascular Endothelial Growth Factor Receptor 2 (VEGFR2) (AID 2283230). In short, it runs like this:
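Cell-free recombinant VEGFR2 kinase, fluorescent substrate with electrophoretic mobility-shift separation; read 1 h after dosing. Screened at 25 uM in duplicate, hits to concentration-response up to 50 uM; loss-of-signal versus DMSO.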

Experiment [5] deals with rat Catechol-O-Methyl Transferase (COMT), Comt (gene 24267) (UniProt P22734). Put plainly: NVS_ENZ_rCOMT: NovaScreen (NVS) Enzymatic Assay for rat Catechol-O-Methyl Transferase (COMT) (AID 2283235). In short, it runs like this: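 Cell-free enzyme activity with protein extracted from rat dorsal striatum, measured by HPLC with absorbance detection. Compounds screened at 25 uM in duplicate; actives then run in concentration-response up to 50 uM, loss of signal versus DMSO.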

The target in experiment [6] is human Tyrosine Protein Kinase Receptor Tie-2 (Tie2), TEK (gene 7010) (UniProt Q02763). Kind of experiment: NVS_ENZ_hTie2: NovaScreen (NVS) Enzymatic Assay for human Tyrosine Protein Kinase Receptor Tie-2 (Tie2) (AID 2283225). In short, it runs like this: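 Recombinant human Tie2 kinase activity was read cell-free by fluorescence with electrophoretic mobility shift, 1 hour after dosing. The screen used 25 uM in duplicate, then concentration-response up to 50 uM. Signal loss was scored against DMSO.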

The target in experiment [7] is rabbit Imidazoline 2 Central (I2C), CKB (gene 100009085) (UniProt P00567). Put plainly: NVS_ENZ_rabI2C: NovaScreen (NVS) Enzymatic Assay for rabbit Imidazoline 2 Central (I2C) (AID 2283228). In short, it runs like this:
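Rabbit brain membranes, cell-free; readout by filter-based scintillation counting 1.5 hours after dosing, loss of signal vs DMSO. Initial duplicate test at 25 uM, then concentration-response with 50 uM top concentration.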

Experiment [8] deals with rat Monoamine Oxidase, MAO-A, Peripheral (MAOAP), gene 29253. Put plainly: NVS_ENZ_rMAOAP: NovaScreen (NVS) Enzymatic Assay for rat Monoamine Oxidase, MAO-A, Peripheral (MAOAP) (AID 2283237). In short, it runs like this:
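Rat liver mitochondrial membranes served as the MAO-A source, with enzyme activity measured by radiometric scintillation counting 1.17 hours after dosing. Loss of signal was fitted against DMSO; primary screen used 25 uM in duplicate, follow-up used concentration series.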

The target in experiment [9] is rat Adenylate Cyclase, Forskolin Stimulated, Adcy5 (gene 64532) (UniProt Q04400). Put plainly: NVS_ENZ_rACFSKBinding: NovaScreen (NVS) Enzymatic Assay for rat Adenylate Cyclase, Forskolin Stimulated (AID 2283232). In short, it runs like this: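 Rat forebrain membrane preparation, cell-free, read 1 h after dosing by filter-based scintillation counting. Primary screen in duplicate at 25 uM; actives (e.g. ≥30% inhibition) rerun in concentration-response up to 50 uM; fit versus DMSO.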

The structures appear in SMILES notation. Several values for one entry are separate records, joined by “and”; a condition that tells them apart may be missing. Identical values can stand only once. Records with an inconclusive call do not appear. A structure can be active in one record and inactive in another. Activity calls are given as the source filed them. The calls were made as follows: active = hit-call score of the fitted dose curve at least 0.9, where 1 is the maximum; inconclusive = response in the unintended direction; inactive = score below 0.9.

From PubChem BioAssay (EPA / NIEHS) come the findings set out here.

Usually AC50 stands for the concentration giving half of the maximal activity seen.

human Vascular Endothelial Growth Factor Receptor 1 (VEGFR1), FLT1 (gene 2321), sequence (P17948 whole entry, looked up): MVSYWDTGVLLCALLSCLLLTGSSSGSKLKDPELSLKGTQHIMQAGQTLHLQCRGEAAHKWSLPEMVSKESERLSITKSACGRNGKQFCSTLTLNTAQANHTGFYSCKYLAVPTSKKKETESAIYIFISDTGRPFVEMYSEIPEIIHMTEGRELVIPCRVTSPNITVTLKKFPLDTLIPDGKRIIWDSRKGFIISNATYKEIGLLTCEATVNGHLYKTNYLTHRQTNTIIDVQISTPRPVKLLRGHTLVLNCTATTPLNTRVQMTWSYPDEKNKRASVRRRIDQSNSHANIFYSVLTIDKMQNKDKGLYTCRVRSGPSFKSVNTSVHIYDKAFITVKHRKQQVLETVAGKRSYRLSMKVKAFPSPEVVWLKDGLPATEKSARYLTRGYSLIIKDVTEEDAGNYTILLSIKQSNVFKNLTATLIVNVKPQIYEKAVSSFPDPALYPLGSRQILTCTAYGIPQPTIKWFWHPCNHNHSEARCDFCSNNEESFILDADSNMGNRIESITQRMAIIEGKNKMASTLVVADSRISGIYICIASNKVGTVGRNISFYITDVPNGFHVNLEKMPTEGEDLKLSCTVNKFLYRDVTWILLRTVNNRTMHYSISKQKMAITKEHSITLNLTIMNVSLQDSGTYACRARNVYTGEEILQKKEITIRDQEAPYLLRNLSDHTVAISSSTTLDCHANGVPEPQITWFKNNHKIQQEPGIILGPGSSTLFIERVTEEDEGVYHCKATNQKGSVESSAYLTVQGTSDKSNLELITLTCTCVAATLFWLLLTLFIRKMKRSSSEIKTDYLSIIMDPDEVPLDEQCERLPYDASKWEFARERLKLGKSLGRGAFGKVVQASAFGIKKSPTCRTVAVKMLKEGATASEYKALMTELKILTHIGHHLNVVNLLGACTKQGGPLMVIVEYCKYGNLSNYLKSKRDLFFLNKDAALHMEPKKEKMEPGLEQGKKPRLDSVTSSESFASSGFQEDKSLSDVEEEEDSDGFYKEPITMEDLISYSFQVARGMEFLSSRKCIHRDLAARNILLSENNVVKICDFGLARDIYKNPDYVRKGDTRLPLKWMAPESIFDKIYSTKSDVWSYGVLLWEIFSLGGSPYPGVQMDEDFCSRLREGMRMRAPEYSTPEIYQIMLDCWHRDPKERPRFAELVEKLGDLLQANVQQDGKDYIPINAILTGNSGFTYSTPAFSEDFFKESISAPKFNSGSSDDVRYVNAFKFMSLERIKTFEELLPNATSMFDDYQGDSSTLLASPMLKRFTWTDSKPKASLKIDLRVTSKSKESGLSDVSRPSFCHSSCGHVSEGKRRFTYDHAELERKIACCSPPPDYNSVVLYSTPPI
human Vascular Endothelial Growth Factor Receptor 3 (VEGFR3), FLT4 (gene 2324), sequence (P35916 whole entry, looked up): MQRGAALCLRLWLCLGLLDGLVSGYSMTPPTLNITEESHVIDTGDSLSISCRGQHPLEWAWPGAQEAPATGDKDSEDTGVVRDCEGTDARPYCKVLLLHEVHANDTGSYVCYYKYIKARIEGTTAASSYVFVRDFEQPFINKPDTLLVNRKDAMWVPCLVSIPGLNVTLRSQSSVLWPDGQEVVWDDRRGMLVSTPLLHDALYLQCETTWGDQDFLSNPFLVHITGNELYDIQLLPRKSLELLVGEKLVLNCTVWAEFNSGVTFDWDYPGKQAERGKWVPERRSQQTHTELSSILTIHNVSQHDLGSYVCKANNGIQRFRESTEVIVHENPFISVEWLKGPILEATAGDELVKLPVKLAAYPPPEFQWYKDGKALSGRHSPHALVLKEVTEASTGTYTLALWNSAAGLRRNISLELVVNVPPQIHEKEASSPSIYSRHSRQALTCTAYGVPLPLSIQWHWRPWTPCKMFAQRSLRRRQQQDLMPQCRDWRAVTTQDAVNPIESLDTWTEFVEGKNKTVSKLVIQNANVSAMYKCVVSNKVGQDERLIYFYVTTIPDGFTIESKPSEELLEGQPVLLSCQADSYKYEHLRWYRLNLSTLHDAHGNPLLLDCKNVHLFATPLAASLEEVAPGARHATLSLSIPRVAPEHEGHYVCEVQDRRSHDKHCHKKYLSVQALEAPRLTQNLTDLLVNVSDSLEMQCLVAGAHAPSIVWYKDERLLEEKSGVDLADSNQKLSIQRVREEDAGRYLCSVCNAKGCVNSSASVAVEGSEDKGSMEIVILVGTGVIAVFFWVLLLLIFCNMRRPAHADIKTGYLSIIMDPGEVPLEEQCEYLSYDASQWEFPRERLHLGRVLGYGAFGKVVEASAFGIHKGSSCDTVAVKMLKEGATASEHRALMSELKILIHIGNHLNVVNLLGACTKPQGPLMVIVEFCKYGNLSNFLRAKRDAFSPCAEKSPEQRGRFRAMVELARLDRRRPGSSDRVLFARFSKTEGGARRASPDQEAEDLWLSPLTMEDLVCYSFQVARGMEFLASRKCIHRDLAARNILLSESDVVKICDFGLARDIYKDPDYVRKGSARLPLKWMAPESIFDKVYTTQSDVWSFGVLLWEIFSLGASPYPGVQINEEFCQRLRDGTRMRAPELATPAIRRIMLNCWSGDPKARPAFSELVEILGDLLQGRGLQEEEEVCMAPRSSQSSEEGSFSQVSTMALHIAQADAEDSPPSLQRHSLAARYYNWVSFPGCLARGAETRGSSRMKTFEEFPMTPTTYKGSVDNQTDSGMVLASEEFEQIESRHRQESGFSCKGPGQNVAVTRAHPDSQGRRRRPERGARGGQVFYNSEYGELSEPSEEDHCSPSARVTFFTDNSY
human Vascular Endothelial Growth Factor Receptor 2 (VEGFR2), KDR (gene 3791), sequence (P35968 whole entry, looked up): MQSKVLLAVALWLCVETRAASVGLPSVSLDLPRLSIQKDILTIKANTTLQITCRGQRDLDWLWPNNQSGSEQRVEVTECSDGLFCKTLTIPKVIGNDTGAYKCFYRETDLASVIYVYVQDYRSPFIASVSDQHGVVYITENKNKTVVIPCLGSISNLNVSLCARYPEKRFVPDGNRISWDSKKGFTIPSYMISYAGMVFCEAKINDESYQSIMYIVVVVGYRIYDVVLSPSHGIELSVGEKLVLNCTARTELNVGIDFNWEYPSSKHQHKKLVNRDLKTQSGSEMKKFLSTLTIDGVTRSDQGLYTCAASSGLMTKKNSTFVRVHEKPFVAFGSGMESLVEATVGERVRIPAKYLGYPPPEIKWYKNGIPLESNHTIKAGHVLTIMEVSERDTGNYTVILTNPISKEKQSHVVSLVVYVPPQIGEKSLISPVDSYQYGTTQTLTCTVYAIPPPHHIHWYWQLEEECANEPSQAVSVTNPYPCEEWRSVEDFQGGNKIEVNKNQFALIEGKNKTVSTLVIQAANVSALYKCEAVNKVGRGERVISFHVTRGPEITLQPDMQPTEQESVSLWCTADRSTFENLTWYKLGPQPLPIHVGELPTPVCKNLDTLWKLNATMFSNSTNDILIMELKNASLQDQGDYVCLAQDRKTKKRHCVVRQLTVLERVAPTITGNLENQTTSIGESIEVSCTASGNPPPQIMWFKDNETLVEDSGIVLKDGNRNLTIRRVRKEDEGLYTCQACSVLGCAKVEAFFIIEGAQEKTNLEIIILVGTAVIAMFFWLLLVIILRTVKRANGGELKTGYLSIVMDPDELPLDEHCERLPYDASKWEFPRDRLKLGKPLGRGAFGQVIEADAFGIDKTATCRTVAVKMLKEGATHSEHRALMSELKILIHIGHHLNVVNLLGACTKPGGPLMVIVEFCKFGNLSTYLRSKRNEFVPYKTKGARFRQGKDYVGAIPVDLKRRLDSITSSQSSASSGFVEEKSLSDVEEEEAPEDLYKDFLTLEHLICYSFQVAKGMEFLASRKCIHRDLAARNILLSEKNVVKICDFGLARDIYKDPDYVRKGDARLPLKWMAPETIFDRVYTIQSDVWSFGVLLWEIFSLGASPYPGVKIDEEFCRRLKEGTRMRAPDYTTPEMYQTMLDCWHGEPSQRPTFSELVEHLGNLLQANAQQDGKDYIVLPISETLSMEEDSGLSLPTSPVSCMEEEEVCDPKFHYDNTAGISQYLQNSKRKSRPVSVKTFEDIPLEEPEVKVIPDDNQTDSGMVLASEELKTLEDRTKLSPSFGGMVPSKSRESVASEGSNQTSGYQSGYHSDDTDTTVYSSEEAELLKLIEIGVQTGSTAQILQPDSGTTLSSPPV
rat Catechol-O-Methyl Transferase (COMT), Comt (gene 24267), sequence (P22734 whole entry, looked up): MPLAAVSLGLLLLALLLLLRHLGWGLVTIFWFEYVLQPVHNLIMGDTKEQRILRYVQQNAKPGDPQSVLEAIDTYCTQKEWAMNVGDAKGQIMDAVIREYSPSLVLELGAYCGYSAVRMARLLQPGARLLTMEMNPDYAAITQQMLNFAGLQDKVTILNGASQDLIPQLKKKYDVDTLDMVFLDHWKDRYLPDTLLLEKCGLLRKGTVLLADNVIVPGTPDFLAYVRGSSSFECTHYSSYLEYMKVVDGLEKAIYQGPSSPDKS
rabbit Imidazoline 2 Central (I2C), CKB (gene 100009085), sequence (P00567 whole entry, looked up): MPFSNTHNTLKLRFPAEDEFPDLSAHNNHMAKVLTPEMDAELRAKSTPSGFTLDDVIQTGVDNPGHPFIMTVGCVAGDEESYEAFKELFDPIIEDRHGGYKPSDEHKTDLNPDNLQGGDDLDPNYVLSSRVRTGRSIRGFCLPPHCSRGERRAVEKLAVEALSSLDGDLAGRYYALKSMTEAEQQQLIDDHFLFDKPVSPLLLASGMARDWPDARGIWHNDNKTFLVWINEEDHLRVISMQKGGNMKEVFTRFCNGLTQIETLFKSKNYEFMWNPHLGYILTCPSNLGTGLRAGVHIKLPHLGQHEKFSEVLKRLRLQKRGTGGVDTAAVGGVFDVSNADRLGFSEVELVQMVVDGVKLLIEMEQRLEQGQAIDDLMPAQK

With `CN(C)[C@@H]1C(=O)C(C(N)=O)=C(O)[C@@]2(O)C(=O)C3=C(O)c4c(O)cccc4[C@@](C)(O)[C@H]3[C@H](O)[C@@H]12`, the AC50 was 17.8 µM (active) in [1]; 3.49 µM (active) in experiment [2]; 6.44 µM (active) and 3.42 µM (active) and 969 nM (active) in experiment [3]; 12.3 µM (active) and 18.2 µM (active) in [4]; 3.33 µM (active) and 1.72 µM (active) in [5]. Also, the result in experiment [2] and in experiment [4] was inactive. With `CCCOc1nn(C(=O)NS(=O)(=O)c2ccccc2C(=O)OC)c(=O)n1C`, in experiment [3], the molecule was called inactive. With `CC[C@H](C)[C@H]1O[C@]2(C=C[C@@H]1C)C[C@@H]1C[C@@H](C/C=C(\C)[C@@H](O[C@H]3C[C@H](OC)[C@@H](O[C@H]4C[C@H](OC)[C@@H](NC)[C@H](C)O4)[C@H](C)O3)[C@@H](C)/C=C/C=C3\CO[C@@H]4[C@H](O)C(C)=C[C@@H](C(=O)O1)[C@]34O)O2`, the result in [4] was inactive. For the molecule `CCCCOC(=O)c1ccccc1C(=O)O`, in experiment [6], the result was inactive. Regarding `CCOP(=S)(OCC)SCCSCC`, the outcome in experiment [2] was inactive. For `C#CC(C)(C)NC(=O)c1cc(Cl)cc(Cl)c1`, the molecule was called inactive in [7]. For the molecule `CCC(=O)Nc1ccc(Cl)c(Cl)c1`, the AC50 in experiment [7] was 15.7 µM (active); in [8], 6.9 µM (active). For `CCC(=NOC/C=C/Cl)C1=C(O)CC(C2CCOCC2)CC1=O` (configuration not stated), the call in experiment [3] was inactive. Consider `CCOP(=S)(OCC)OC(Cl)C(Cl)(Cl)Cl` (configuration not stated), for which, in experiment [9], the call was inactive. On the same count and under the same terms, in the case of `Cc1ccn2nc(S(=O)(=O)Nc3c(F)cccc3F)nc2n1` it was “inactive”.
